Pf Dd2 inh – Plasmodium falciparum Dd2 growth inhibition; P. falciparum Dd2 growth, SYBR Green, 72 h; Potency, µM (series often up to 28.9 µM), usual class: inhibitors; 120,000 tested, 4.3% active; active means well fitted inhibition curve with a large enough effect; further: nearly all actives have a fitted effect of over 65% in size
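Readout: SYBR Green fluorescence, 485 nm excitation, 535 nm emission, after ~16 h lysis at 37C. Before that, Dd2-infected red cells (2.5% hematocrit) grew 72 h with compound, 29 uM top final concentration.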
Of the large screens only hits and unclear results are named; the others gave an inactive call. Shown is part of a subset that was picked to be rich in hits.

O=C(NC1CCN(C(=O)N2CC3CC(C2)[C@H]2CCCC(=O)N2C3)CC1)C1CCC1 (stereo partly drawn)	none
COc1ccc(CC(=O)NCC(c2cccs2)S(=O)(=O)c2ccc(F)c(C)c2)cc1 (stereo not drawn)	none
COc1ccc(-c2noc(C(=O)O)c2[C@@H](C)NC(=O)c2cccnc2)cc1	none
CCCNC(=O)C1COC2(CCN(C(=O)CC)CC2)N1C(=O)c1cccc(OC)c1 (stereo not drawn)	none
Cn1c(C(=O)N2CCCC2)cc2c1CCN(Cc1ccccc1)C2	none
COc1ccc(C(=O)Nc2nc3ccccc3n2CCOc2ccc(Cl)cc2)cc1	Pf Dd2 inh 11µM
COC(=O)c1cncc(N2CCCC3(CCC(=O)N(Cc4ccccc4)C3)C2)n1 (stereo not drawn)	none
COc1ccc(C(=O)N2CCc3nnc([C@@H]4C[C@@H](O)CN4C(C)C)n3CC2)cn1	none
COc1ccc(-n2c(SCC(=O)N3CCCc4ccccc43)nc3c([nH]c4ccccc43)c2=O)cc1	none
O=C(NCCc1nc(-c2cccnc2)n[nH]1)C1NCCc2[nH]cnc21 (stereo not drawn)	none
Cc1nc2c(c(-c3ccc(O)cc3)n1)CN(Cc1cccc3ccccc13)CC2	none
Cc1ccc(NC(=O)N2CCC(CCNC(=O)CCCc3ccccc3)CC2)cc1F	none
CCn1c(CN2CCOCC2)nc2cc(NC(=O)c3ccc([N+](=O)[O-])cc3)ccc21	none
COc1ccc(NC(=O)[C@@H]2C[C@@H](c3ccc(F)cc3)N([S+](=O)([O-])c3ccccc3)C2)cn1	none
Cc1cn2nc(C(=O)N3CCC(NC(=O)c4cccc(C#N)c4)CC3)cc2c(=O)[nH]1	Pf Dd2 inh 2.82µM
CN(C)c1nc2c(c(=O)[nH]1)CCN(C(=O)c1sccc1Cl)C2	none
Cc1noc([C@@H]2CN(C(=O)Cc3ccsc3)C[C@H]2C(N)=O)n1	none
O=C(CSc1nc2cc(C(=O)NC3CCCC3)ccc2c(=O)n1CC1CCCO1)c1cccc(Cl)c1 (stereo not drawn)	Pf Dd2 inh 10µM
CC(=O)N1CC2(Cc3ccccc31)CN(C(=O)NC1CCCC1)C2	none
COc1ccc(CN2CCC3(CC(c4cccc(C(F)(F)F)c4)=NO3)C2)cc1 (stereo not drawn)	none
Cc1ccc(CCNC(=O)c2ccc3c(c2)N(Cc2ccccc2)C(=O)c2ccccc2S3=O)cc1 (stereo not drawn)	none
Cc1ccc(CNC(=O)N2CCCN(C)c3ccccc32)cc1	none
CCNC(=O)CCC[C@@H]1[C@H]2CCCN3CCC[C@@H](CN1C(C)=O)[C@@H]23	none
N#Cc1ccc(C(=O)NC2CCN(c3cc(-c4ccccc4)[nH]n3)CC2)cc1	none
CC(C)OCCCNC(=O)c1nn(C)c2c1CSc1ccccc1-2	none
Cc1ccc(-c2c3c(=O)n(C)c(=O)n(C)c3cn2-c2cc(C)ccc2O)cc1	Pf Dd2 inh 5.62µM
C=CCCC(CN1CCCC1)Oc1ccc(C(=O)NCC)cn1 (stereo not drawn)	Pf Dd2 inh 3.16µM
CCOc1cc(-c2noc(-c3ncn4c3COC(c3ccc(OC)cc3)C4)n2)ccc1OC (stereo not drawn)	Pf Dd2 inh 2.5µM
CCOc1ccccc1C(=O)NC1CCN(c2cnn(C)c(=O)c2)CC1	none
CSc1cccc(NC(=O)O[C@@H]2CC[C@]3(C)C(CC[C@@H](O)[C@H]3CC(=O)N3CCC[C@H]3CO)[C@]2(C)CO)c1 (stereo partly drawn)	none
CNC(=O)[C@@H](c1ccccc1)N1CCC[C@H]1C(=O)NC1CCOCC1	none
COc1ccc(-c2nc(-c3nnn4c3COC(c3ccc(C)cc3)C4)no2)cc1OC (stereo not drawn)	none
CN1CCCC2(C1)CN(Cc1cccnc1)c1ccc(C(=O)NCc3cccs3)cc12 (stereo not drawn)	none
O=C(c1ccccn1)N1CCC(n2c(=O)[nH]c3ccccc32)CC1	none
O=C(NC1CCN(c2cc(-c3ccc(Cl)cc3)[nH]n2)C1)c1ccc(Br)o1 (stereo not drawn)	Pf Dd2 inh 12.6µM
O=C(NCc1nnc2ccc(-c3ccc(Cl)cc3)nn12)c1ccc(Cl)s1	none
CCOC(=O)C1CCN(C(=O)c2ccc3c(c2)sc2nc(-c4ccc(OC)cc4)cn23)CC1	none
COc1cc2c(cc1OC)C(C[C@H]1CN(C(=O)Cc3cccs3)CC[C@H]1CC(=O)O)=NCC2	none
Cc1cn2nc(C(=O)NCc3ccccc3Cl)cc2c(N2CCCC2)n1	Pf Dd2 inh 8.9µM
Cc1noc(C)c1CO[C@@H]1COCC[C@H]1NC1CSCCSC1	none
COCCNC(=O)[C@H]1C[C@H](Oc2cccnc2)CN1C(=O)NC1CCCC1	none
CC(=O)N1CCCCC1c1nnc2n1CCNC2 (stereo not drawn)	none
CC(C)CCN1C(=O)CC[C@]2(C(=O)N3CCOCC3)CCCC[C@@H]12	none
O=C(c1ccc(Cl)cc1)N1CCC2(CC1)C(=O)NCN2c1ccccc1	none
Cc1ccc(-c2cccc(CN3CC4CCC(C3)N4c3ccc(C(F)(F)F)cc3)c2)c(C)c1	none
O=C(NCCCN1CCOCC1)C1CCc2ncc(-c3ccsc3)n2C1 (stereo not drawn)	none
COc1ccc(CNCCC(c2ccc(C)cc2)c2ccco2)cc1 (stereo not drawn)	Pf Dd2 inh 13µM
Cc1ccc(-c2nnc(Nc3ccc(F)cc3)c3ccccc23)cc1S(=O)(=O)NC(C)C	Pf Dd2 inh 11.2µM
O=C(CO[C@H]1CN(Cc2ccc(C(=O)O)cc2)C[C@H]1F)Nc1ccccc1O	none
CC1(CCCCc2ccccc2)COc2ccc(C(=O)NC3CC3)cc2N1 (stereo not drawn)	none
O=C1CCC(C(=O)N2CCSCC2)CN1CCc1cccc(F)c1 (stereo not drawn)	none
Cc1noc(C)c1-c1cc2cc(C(C)C)oc2c(-c2cccc(CO)c2)n1	none
N#Cc1ccc(C(=O)NC2CCN(c3cc(-c4ccc(Cl)cc4)[nH]n3)CC2)cc1	none
COc1ccc(N2C(=O)CCSC23C(=O)N(Cc2ccc(F)cc2)c2ccccc23)cc1Cl (stereo not drawn)	Pf Dd2 inh 11.2µM
CCC1CCCCN1CCNC(=O)c1cc2c(s1)CN(C1CCCC1)C2 (stereo not drawn)	Pf Dd2 inh 6.31µM
c1cncc(-c2nnc3n2CCN(Cc2ccsc2)C3)c1	none
CN1CCC(N2C[C@@H](CO)[C@H](c3nc(-c4ccncc4)no3)C2)CC1	none
COc1ccc(CNC(=O)CSc2nc(-c3ccc(OC)cc3)cc(C(F)(F)F)n2)cc1	none
Cc1nn(C)c(C)c1CCN(C)C(=O)C1Cn2cccc2C(=O)N1C (stereo not drawn)	none
CCOC(=O)C1CCCN(c2ncnc3c2cnn3-c2ccc(C)c(Cl)c2)C1 (stereo not drawn)	none
O=C(Nc1ccncn1)[C@@H]1C[C@@H](c2ccc(F)cc2)N(Cc2ccccc2)C1	none
COc1ccc(OC(=O)CSc2nnc(-c3ccc(F)cc3)o2)cc1	none
CCn1ccc(C(=O)N2CCC3(CC2)NCCc2c3[nH]c3ccccc23)n1	none
Cc1ccc(-n2nc3c(N4CCC(C(=O)NC(C)c5ccccc5)CC4)nnc(C)c3c2C)cc1 (stereo not drawn)	Pf Dd2 inh 10µM
CC(=O)Nc1ccc(C2(C(=O)NCc3ccc4c(c3)OCO4)CCC2)cc1	none
COc1ccc(OC)c(CN2CCC3(CC2)OCCN(Cc2ccccc2)C3=O)c1	none
NC(=O)C1(C(=O)N2CCC(n3nccc3NC(=O)c3ccccc3)CC2)CC1	none
Cc1nc2c(c(-c3ccc(O)cc3)n1)CN(Cc1ccc(F)cc1)CCC2	none
CCN(CC)CCCNc1sc(S(=O)(=O)c2ccccc2)nc1S(=O)(=O)c1ccc(Cl)cc1	Pf Dd2 inh 5.62µM
